This is an account of results in PubChem BioAssay (NCI).

Compounds without any hit were thinned out: in the full panel of roughly 83,000, 20% have a hit.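 Step 1: grow cells in 96-well plates. Step 2: add test compound at a single concentration. Step 3: incubate 48 h. Step 4: record percent growth.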 A number with no mark means an inactive call. The source made the active and inactive calls. Rule for the calls: active = growth percent below 10; inactive = the rest.

In the experiment the test system is HL-60(TB) leukemia. In words: NCI-60 one-dose screen, 48 h (100 = growth as untreated, 0 = no growth, -100 = all killed). To be noted: 10 µM unless noted.
Take `Cc1cccc2c3c(sc12)C(c1ccc(Cl)cc1)C(C#N)=C(N)O3` (stereo not given): the growth is -21% (active).
With `OCCNc1nc(NCCO)nc(Nc2ccc(C3=NN(c4cc(Cl)cc(Cl)c4)C(c4ccc(C(F)(F)F)cc4)C3)cc2)n1` (stereo not given) the figure was 16.7%; with `O=C1C=C(Nc2cccc(Br)c2)c2ccccc2C1=O`, 71.8%.
With `COc1ccc(/C=C2/CN(CCC#N)C/C(=C\c3ccc(OC)cc3)C2=O)cc1` the figure was 13.6%; with `Cc1ccc(C2CC(c3cccc(Nc4ccncc4)c3)=NN2c2ccccc2)cc1` (stereo not given), -56.6% (active).
`Cc1cc(NCc2cc(Nc3ccnc4cc(Cl)ccc34)ccc2F)nc(N2CCOCC2)n1`: the growth is -52.7% (active).
With `COc1ccc2nc(-c3ccc(OC)c(OC)c3)cc(-c3nnc(SCC(=O)Nc4ccc(C(C)=O)cc4)o3)c2c1` the figure was 77.7%.
With `O=C(Nc1ncc(Cc2cccc(C(F)(F)F)c2)s1)c1ccc(-n2cnnn2)cc1` the figure was 70.8%.
With `COc1cc(C)c2sc3ccccc3c(=O)c2c1NCCN(C)C` the figure was 61.2%.
Regarding `Cc1cccc(C)c1NC(=O)c1sc2nc3c(cc2c1N)C(=O)CCC3`, the growth was 104%.
With `CC(C)OC(=O)NNC(=O)c1ccncc1` the figure was 85.2%; with `O=C1c2c(c3c4ccccc4[nH]c3c3ccc4ccccc4c23)C(=O)N1CCN1CCOCC1`, 53.6%.
Regarding `N/C(=N\c1nc2ccccc2[nH]1)NC(=O)Cc1cccc2ccccc12`, the growth was 82.4%.
For `Cc1nc(NN)c([N+](=O)[O-])c(NN)n1`, the growth is 68.1%.
With `COc1ccc(NC(=O)Cc2nc3nc4sc(C)c(C)c4c(=O)n3[nH]2)cc1`, the growth was 109%.
Take `O=[N+]([O-])c1ccc(NCSc2ccc(Cl)cc2)cc1`: the growth is 83.2%.
With `Cc1ccc(NC(=O)c2ccc(Nc3ncnc4c3cnn4-c3cccc(F)c3)cc2)cc1` the figure was 90.2%; with `CC(C)(C)OC(=O)N1C/C(=C\c2cccs2)C(=O)/C(=C/c2cccs2)C1`, 96.7%; with `O=C(Nc1nc(-c2ccccc2Cl)cs1)c1cc(-c2ccc(Br)cc2)nc2ccccc12`, 37.2%.
Take `COc1ccc(-c2nc3ccc(-c4nc5ccc(N6CCN(c7ccccc7)CC6)cc5[nH]4)cc3[nH]2)cc1OC`: the growth was 16.1%.
With `Cc1cc(C)c(C(=O)c2cccs2)c(C)c1` the figure was 98.3%; with `CCCCc1ccc(NC(=O)N(CCCl)N=O)cc1`, 98.8%; with `Nc1c(C(=O)c2ccccc2)sc2nc(-c3cccs3)ccc12`, 9.36% (active).
With `COc1ccc(C(=O)c2cc(C)c(OC)c(C)c2)cc1OC(=O)CCl` the figure was -43.6% (active).
With `CCSc1nnc(Nc2ccc(C(C)C)cc2)s1` the figure was 48.8%; with `CNC(=O)c1cc(Oc2ccc3nc(NC(=O)Nc4ccc(Cl)c(Cl)c4)sc3c2)ccn1`, 78.8%; with `COc1ccc(C(=O)Nc2ccc3nc(N4CCCCC4)cc(C)c3c2)cc1OC`, 60.3%.
As for `COc1ccc(-c2nc(NCCO)[nH]c(=O)c2C#N)cc1`, the growth is 103%.
With `Nc1c2c(c(O)c3c1=C(CO)C=N3)=NCCS2` the figure was -33.7% (active); with `CCCCOc1ccc(NC(=O)n2nc(NC(C)=O)c3cc(NC(C)=O)ccc32)cc1`, 72.9%; with `COc1ccc(/C=C/c2n[nH]c3ccc(N4CCOC4=O)cc23)cc1`, -27.5% (active).
With `O=c1cc(N/N=C/c2ccc(F)cc2)c2cc(Cl)ccc2[nH]1` the figure was -9.23% (active); with `CN(C)c1ncnc2c1ncn2C1CCCCO1` (stereo not given), 96.3%.
With `COc1cc2c(cc1OC)C(CC1(O)CCCCC1)N(S(=O)(=O)c1ccc(C)cc1)CC2` (stereo not given) the figure was -25% [100 µM] (active).
As to `O=c1cc(CP(=O)(O)O)c2cc(O)c(-c3ccccc3)cc2o1`, the growth is 104%.
In the case of `Cc1ccc(CC(=O)O)c(C)c1`, the growth was 98%.
With `Nc1nc(N)c(N=Nc2ccc(C(=O)O)cc2)c(N)n1` the figure was 90%; with `CCCCCCNC(=O)Oc1ccc(/C(=C(\C)c2ccc(Cl)cc2)c2ccc(OCCN(CC)CC)cc2)cc1`, 44.3%.
With `Cc1ccc(-c2nc([P+](c3ccccc3)(c3ccccc3)c3ccccc3)c(N3C[C@H]4C[C@H](C3)c3cccc(=O)n3C4)o2)cc1` the figure was 36.7%.
`O=c1ccn(C2CCCO2)c(=O)[nH]1` (stereo not given): the growth was 111%.
